# Experimental data as given in paper PMC5540273 (PLoS ONE, 2017).
# Tested on: T1, RSK2(Kin.Dom.2-C-terminal)
# T1 construct: gene RPS6KA3
# Details: concentration: 1 μM, replicates: in singlicate; n = 1
# 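Note: KINOMEscan kinase panel screen.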
row,SMILES,%Inh
1,Cc1cccc(Nc2nc(N[C@H]3CCNC3)ncc2C(N)=O)c1.Cl [GSK2197149],0%
2,O=C(Nc1ccccc1F)NC1CCN(c2ccnc(Nc3ccc(F)cc3)n2)CC1 [GSK1379800],0%
3,CN(C)S(=O)(=O)c1cc(-c2ccc3nccc(-c4cccc(S(N)(=O)=O)c4)c3c2)cnc1N [GSK1669921],76%
4,COc1ccc(CNC(=O)NC2CCN(c3ccnc(Nc4ccc(F)cc4)n3)CC2)cc1 [GSK1379788],5%
5,Cl.Cl.NCC(C(=O)Nc1cc(Br)c(-c2ccnc3[nH]ccc23)s1)c1ccccc1 (stereo not drawn) [GSK1269851],2%
6,COC(=O)Nc1nc2ccc(Oc3ccc(NC(=O)Nc4cc(C(F)(F)F)ccc4F)cc3)cc2n1C.Cl [GW692089],0%
7,Nc1ncc(-c2cccnc2)c2scc(-c3ccc4c(c3)CCN4C(=O)Cc3ccccc3)c12 [GSK683281],24%
8,Cc1ccc(C(=O)Nc2ccc(Nc3ccnc4cc(-c5nccs5)ccc34)cc2O)cc1.Cl [GW494702],30%
9,Cn1cc(-c2[nH]c3cc(NC(=O)[C@H](N)C4CCCCC4)cc4c3c2C=NNC4=O)cn1,0%
10,CCc1ccc(-c2ccc3c(c2)-c2c(cnn2C)S(=O)(=O)N3C)cc1,29%
11,Nc1ncc(-c2ccc3nccc(-c4ccncc4)c3c2)cc1S(=O)(=O)N1CCOCC1 [GSK1627798],0%
12,O=C(Nc1n[nH]c2nc(-c3ccc(O)cc3)ccc12)C1CC1 [SB-710363],0%
